High-throughput results (PubChem BioAssay)
This is a sample that favours compounds with a hit; in the whole collection about 14% have one here.
Pf growth 96h – inhibits malaria parasite growth, 96 h. P. falciparum luciferase reporter growth, 96 h. Potency, µM (doses to about 28.7 µM), inactives show at the top dose activity change, negative = inhibition, usual class: inhibitors. hit rate 6.9% among 320,000; also: potency is read from the fitted curve at half-maximal effect
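P. falciparum expressing integrated firefly luciferase, in erythrocytes at 2% hematocrit, 0.05% parasitemia, incubated with compounds 96 h at 37 C, 5% CO2. Growth inhibition read as loss of luminescence; two-generation exposure targets delayed-death apicoplast inhibitors.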
Giardia FBPA inh – inhibitors of Giardia lamblia fructose-1,6-bisphosphate aldolase | purified Giardia FBPA | Potency, µM (doses to about 59.6 µM), for inactives: at the highest dose activity, negative = inhibition, actives largely listed as inhibitors | hit rate 0.71% among 290,000; also: potency is read from the fitted curve at half-maximal effect; nearly all actives have a fitted effect of over 55% in size
Target sequence (A8B2U2 whole entry, looked up): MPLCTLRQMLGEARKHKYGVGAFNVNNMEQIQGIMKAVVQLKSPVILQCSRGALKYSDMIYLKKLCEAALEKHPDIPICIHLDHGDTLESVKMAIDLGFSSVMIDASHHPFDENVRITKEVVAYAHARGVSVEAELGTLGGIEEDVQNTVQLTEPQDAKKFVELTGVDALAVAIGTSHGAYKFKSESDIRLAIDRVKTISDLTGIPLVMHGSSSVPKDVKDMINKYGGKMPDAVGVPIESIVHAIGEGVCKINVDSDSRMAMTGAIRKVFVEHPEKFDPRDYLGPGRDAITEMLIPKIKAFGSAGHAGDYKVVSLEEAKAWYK
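Giardia FBPA (40 nM reagent) was preincubated 10 min at RT with compound (up to 57.5 uM final), then substrate plus GAPDH/TPI/NAD/arsenate coupling system with diaphorase/resazurin was added; resorufin fluorescence (525/598 nm) was read after 20 min.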
Pf growth 48h – inhibits P. falciparum growth in the first generation, 48 h | P. falciparum luciferase growth in erythrocytes, 48 h | Potency, µM (top dose mostly 28.7 µM), without a hit: top-dose activity change, negative = inhibition, usual class: inhibitors | hit rate 5.9% among 310,000; also: potency is read from the fitted curve at half-maximal effect
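Compounds are pin-transferred into medium, infected erythrocytes (2% hematocrit, 0.1% parasitemia final) are added, and plates sit one parasite generation at 37 C in 5% CO2. Detection reagent is then added and luminescence measured.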
HCMV inh – human cytomegalovirus inhibition | HFF cells, HCMV-luciferase reporter, 72 h; stronger effect = lower value | activity change, negative = inhibition, % at 57.5 µM | hit rate 4.5% among 410,000; in the data active = activity change below about -60%; inconclusive = no clear call, values can overlap the other calls; inactive = above about -39%
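Two compound doses tested in HFFs infected with HCMV-luciferase, MOI 1 PFU/cell, 72 h at 37C. Lysate luminescence read with OneGlo; data normalized against buffer-only and 10uM Salinomycin inhibitor controls.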
Sm TGR block – S. mansoni TGR enzyme inhibition; Q962Y6; purified TGR, DTNB reduction, TNB absorbance 405 nm; hit rate 3% among 360,000; Potency, µM (titrated, usually from 114 µM), inactives show at the top dose activity change, negative = inhibition, actives largely listed as inhibitors; also: potency is read from the fitted curve at half-maximal effect; nearly all actives have a fitted effect of over 60% in size
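First, TGR (20 nM dispensed) and NADPH were mixed with compound. Second, a 15 min room-temperature incubation followed. Third, further NADPH and then DTNB were added to start the reaction. Finally, TNB absorbance was monitored kinetically.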
An asterisk follows results filed as active; i = inactive; u = inconclusive; x = no result shown; [ ] = remark or other dose. Unless noted, calls follow the shape of the dose curve; as a rule, active = well fitted curve in the direction sought with a large enough effect; inconclusive = small, poorly fitted or top-dose-only effect, or another doubt; inactive = no such curve, though single readings can be large; an effect the other way counts as inactive or inconclusive. % is scaled to controls: 0 for no effect and ±100 for the full control effect.

SMILES	Pf growth 96h	Giardia FBPA inh	Pf growth 48h	HCMV inh	Sm TGR block
CCOC(=O)c1c(C)oc2ccc(N(C(C)=O)S(=O)(=O)c3c(C)cc(C)cc3C)cc12	x	x	x	-8	4%
CCOc1ccc(NC(=O)c2oc3ccccc3c2NC(=O)C2CCCCC2)cc1	x	x	x	2	-3%
Cc1ccc(N=C2NC(=O)/C(=C\c3ccc(C)s3)S2)cc1	1.7µM*	-3%	u	-38	1%
COc1cc(OC)cc(-c2cc3nc(C)cc(N4CCN(C(=O)c5ccco5)CC4)n3n2)c1	1.9µM*	2%	x	x	-3%
CC(=O)Nc1ccc(C(=O)OCC(=O)NC2CCCCCC2)cc1	x	x	x	-18	x
CSc1ccccc1NC(=O)Cc1ccccc1[N+](=O)[O-]	233%	6%	0%	-6	8%
COc1ccc(CNC(=O)c2ccc(NC(=O)N3CCSc4ncccc43)cc2)c(OC)c1	x	x	x	0	0%
CCn1c2ccccc2c2cc(NC(=O)C(C)Oc3ccccc3)ccc21 (stereo unspecified)	u	3%	u	17	4%
C=CCN(CC=C)Cc1nc(N)nc(Nc2ccccc2C)n1	9.3µM*	1%	u	-2	-3%
Cc1ccc2nc(-c3ccccn3)c(Nc3ccccc3C)n2c1	6%	-20%	u	-100*	0%
COc1ccc(N2CC(C(=O)N(CC(C)C)c3c(N)n(Cc4ccccc4)c(=O)[nH]c3=O)CC2=O)c(OC)c1 (stereo unspecified)	6%	x	-3%	-28	5%
O=C(Nc1ccnn1C1CCN(Cc2ccccc2)CC1)C1CCCC1	-8%	0%	u	50	6%
Cc1c(C(=O)C(=O)N2CCN(Cc3ccc4c(c3)OCO4)CC2)c2ccccc2n1C	-18%	-4%	u	19	1%
COc1ccc(C(=O)Cn2c(C)nc([N+](=O)[O-])c2Br)cc1	3%	2%	-22%	13	2.5µM*
CCOc1ccc(C(=O)Nc2ccc(S(=O)(=O)N3C[C@@H]4C[C@@H](C3)c3cccc(=O)n3C4)cc2)cc1	2.9µM*	x	u	u	0%
CCCCNC(=S)NNc1c(Cl)cc(Cl)cc1Cl	8.3µM*	-9%	-2%	-17	u
C=CCCC(=O)Nc1nc(C)c(-c2csc(Nc3cccc(OC)c3)n2)s1	12µM*	0%	2.6µM*	11	-7%
Cc1ccc(NC2CC(=O)N(c3ccc(N4CCCCC4)cc3)C2=O)cc1 (stereo unspecified)	1.7µM*	1%	4%	14	u
COC(=O)[C@@]1(Cc2ccc(OC)cc2)[C@H]2c3cc(C(=O)N4CCCC4)n(CCc4c[nH]c5cc(F)ccc45)c3C[C@H]2CN1C(=O)c1ccccc1	x	-6%	x	x	x
CCc1c(-c2ccccc2)ncn1Cc1cccc(-c2ccccc2)c1	x	x	x	-68*	x
CCc1cc(CNC(=O)C2CCC(=O)N(Cc3cccc(F)c3)C2)on1 (stereo unspecified)	12µM*	x	21%	-30	1%
O=C(OCC(=O)c1ccccc1Cl)C1=NN(c2ccccc2)C(=O)CC1	x	x	x	13	x
CCN1CC(CN(C)Cc2cn(-c3ccc(C)cc3)nc2-c2cccc(C)c2)CC1=O (stereo unspecified)	u	2%	10µM*	13	-3%
CCOc1ccccc1NCc1nnc2n1CCCCC2	x	x	x	3	-3%
O=C(CC[C@H]1O[C@@H](n2cnc3c(NC(=O)c4ccccc4)ncnc32)[C@H](O)[C@@H]1O)NCC1CCN(Cc2ccccc2)CC1	x	x	x	22	x
SMILES	Pf growth 96h	Giardia FBPA inh	Pf growth 48h	HCMV inh	Sm TGR block
Cc1cc(C)n(CC(=O)N2c3ccccc3Sc3ccccc32)n1	14%	4%	u	46	-12%
O=C(CSc1ncc2c(n1)-c1cc(Cl)ccc1N(Cc1ccccc1F)S2(=O)=O)Nc1cccc(C(F)(F)F)c1	x	x	x	-12	6%
COC(=O)c1ccc(CN2C(=O)NC(CC(C)C)C2=O)cc1 (stereo unspecified)	20%[5.75 µM]	8%	-7%	26	2%
COc1ccc(NC(=O)c2[nH]c(C)c(C(C)=O)c2C)cc1S(=O)(=O)N1CCOCC1	0%	-5%	4%	161	6%
COc1ccccc1N(C)S(=O)(=O)c1ccc(Cl)c(C(=O)Nc2cccc(C)n2)c1	2.3µM*	x	2.1µM*	u	-2%
O=C(Nc1ccc(Cl)c(Cl)c1)Nc1nccs1	-100%	-7%	u	-66*	15%
O=C(OCC(=O)N1CCN(C(=O)c2ccco2)CC1)c1cc(-c2ccco2)nc2ccccc12	u	u	53%	94	5µM*
CC1=CC[C@@]2(CO)COC(c3ccccc3O)C1C2 (stereo partly specified)	x	-3%	x	x	x
COc1ccc(C(CNC(=O)COc2cccc(C)c2)N2CCCC2)cc1 (stereo unspecified)	13µM*	x	u	44	-4%
CCCCN(C(=O)c1ccc(S(=O)(=O)N2CCCCC2)cc1)C1CCS(=O)(=O)C1 (stereo unspecified)	2%	x	38%	-2	-2%
CC1(C)CC(=O)C(N=Nc2cccc(F)c2C#N)=C(O)C1	9%	-12%	16%	18	14µM*
O=C(O)CCc1ccc(-c2ccc(Br)cc2)o1	-2%	-1%	11%	61	7.9µM*
C/C=C\C(=O)Nc1cccc(C2=NOC3(C2)C[C@@H](C(N)=O)N(C(=O)C2(C)CC2)C3)c1 (stereo partly specified)	20%	2%	24%	16	-1%
CCOC(=O)[C@@H]1[C@H]2COc3ccc(Br)cc3[C@@H]2N2C(=O)N(c3ccc(OC)cc3)C(=O)[C@]12C	3.3µM*	-1%	-2%	x	1%
Cc1nc(NC2CCCCC2)c2nc(-c3ccccc3)n(CCCN3CCOCC3)c2n1	x	3%	x	x	x
COc1ccc(C(C(=O)NC2CCCCC2)N(C(=O)c2cccs2)c2ccc3c(c2)OCO3)cc1 (stereo unspecified)	u	4%	u	u	-10%
CCCS(=O)(=O)c1c(S(=O)(=O)CCC)c2cnccn2c1C(=O)c1ccc(F)cc1	-20%	16%	13µM*	5	15%
Nc1nc2ccccc2n1CCOc1ccc(Br)cc1	5%	-5%	u	-26	0%
COc1cc(COCC(O)CN2C(C)CCCC2C)cc(OC)c1OC (stereo unspecified)	17%	-18%	0%	9	1%
COc1cc(C2C3=C(Nc4ncnn42)c2ccccc2CC3)cc(OC)c1OC (stereo unspecified)	u	-26%	u	-89*	u
Clc1ccc2c(c1)-c1[nH]ncc1CS2	9%	-27%	0%	-61*	u
COCCNC(=O)c1ccc2c(=O)n(Cc3ccco3)c(SCC(=O)NC3CCCC3)nc2c1	12µM*	-5%	x	-14	-16%
Cc1cc(C(=O)CN2C(=O)NC(C)(c3cc(F)ccc3F)C2=O)c(C)n1C1CC1 (stereo unspecified)	x	x	x	13	x
O=C(O)COc1cccc(-c2ocnc2-c2nc(-c3ccccc3)c(-c3ccccc3)o2)c1	x	30%	x	x	x
COc1ccccc1C1=Nn2c(nnc2-c2ccccc2OC)SC1	x	1%	x	x	x
COc1cccc(CNC(=O)C2Cc3ccccc3CN2C(C)=O)c1 (stereo unspecified)	-14%	7%	-20%	-21	7%
